# Measurements reported in PubChem BioAssay (NCI).
# Compounds without any hit were thinned out: in the full panel of roughly 83,000, 20% have a hit.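 Cells were grown in 96-well plates and exposed to the test compound at a single concentration for 48 hours; results are reported as percent growth, with values below 10 considered active.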 Calls of active or inactive are those of the source.
# Tested on: MDA-MB-468 breast
# Assay: NCI-60 one-dose screen, 48 h (100 = growth as untreated, 0 = no growth, -100 = all killed)
# Conditions: 10 µM unless noted
row,SMILES,growth
1,Oc1ccc2c(=S)cc(-c3ccc(Br)cc3)oc2c1O,-2.5% (active)
2,O=[N+]([O-])c1cc2c(ccc3occc32)o1,-8.85% (active)
3,CC(C)=CC/C=C(/C)[C@H]1CC[C@]2(C)[C@@H]1CC[C@@H]1[C@@]3(C)CCCNC(C)(C)[C@@H]3CC[C@]12C,-50.1% [100 µM] (active)
